# High-throughput results: PubChem, National Center for Advancing Translational Sciences (NCATS)
# Rows were chosen to be rich in hits. Some 11% of all compounds tested hit in one or more screens of this group.
# ALOX12 inhib = qHTS Assay for Inhibitors of 12-hLO (12-human lipoxygenase) | AID 1452, 2008 | 0.12% of 150,000 active | purified 12-hLO, xylenol orange hydroperoxide absorbance | Potency, µM (top dose mostly 57.1 µM), for inactives: at the top dose activity change, negative = inhibition, hits mostly inhibitors | Polyunsaturated fatty acid lipoxygenase ALOX12 (Homo sapiens), P18054; note: potency is the fitted concentration of half-maximal effect; nearly all actives have a fitted effect of over 55% in size
#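 Hydroperoxide formation by human 12-lipoxygenase from 40 uM arachidonic acid was followed colorimetrically via ferric-xylenol orange complex, using the 573/405 nm absorbance ratio. Enzyme concentration was 150 nM, with 30 min reaction at room temperature.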
# IMPase inh = qHTS Assay for Identifying the Cell-Membrane Permeable IMPase Inhibitors | Inositol monophosphatase 1 (Rattus norvegicus), P97697 | CHO-M1 cells, IP1 accumulation, HTRF TR-FRET ratio | inhibition (IP1 accumulation), % at 46.1 µM | 120,000 tested, under 10 active | AID 901, 2007; active = well fitted curve in the direction sought with a large enough effect in the signal ratio, not every such curve was filed as active; inconclusive = small, poorly fitted or top-dose-only effect, or a change in a side signal; inactive = no such curve, though single readings can be large or run the other way; the % refers to the signal ratio;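 note: cells stimulated with carbachol in lithium chloride buffer; plate controls were DMSO basal wells for no effect and reference inhibitor wells for full effect; higher means more IMPase inhibition seen as more IP1 and lower FRET ratio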
# Target sequence (P97697 whole entry, looked up): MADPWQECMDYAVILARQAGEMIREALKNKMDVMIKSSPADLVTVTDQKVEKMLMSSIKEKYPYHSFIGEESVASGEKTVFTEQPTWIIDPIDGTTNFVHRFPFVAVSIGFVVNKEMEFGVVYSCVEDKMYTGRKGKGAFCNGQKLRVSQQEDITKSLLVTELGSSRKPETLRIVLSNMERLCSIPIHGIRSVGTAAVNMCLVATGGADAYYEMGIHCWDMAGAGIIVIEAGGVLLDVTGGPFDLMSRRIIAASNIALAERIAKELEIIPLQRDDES
#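 In this qHTS, compounds (final up to 46 uM) act on CHO-M1 cells that are then activated through the M1 receptor with carbachol, in pH 7.4 buffer containing 50 mM LiCl, for 30 min. IP1 accumulation is quantified by the IP-One immunoassay.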
# IMPase Li cell = qHTS Assay for Identifying the Cell-Membrane Permeable IMPase Inhibitors: Potentiation with Lithium. CHO-M1 cells, IP1 TR-FRET (IP-One), carbachol + lithium. Potency, µM (titrated, usually from 59.4 µM), inactives show at the highest dose activity, negative = IMPase inhibition, usual class: inhibitors. 0.35% of 210,000 active. AID 1457, 2008;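 note: IP1 builds up when IMPase is blocked and the TR-FRET signal falls; potency is the fitted concentration of half-maximal effect; plate controls were basal vehicle for no effect and high inhibitor control for full effect; nearly all actives have a fitted effect of over 50% in size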
#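 Steps: plate 2000 CHO-M1 cells per well and culture 16–30 h; add compound and lithium; incubate 30 min, 37C; add d2-IP1 tracer and Eu cryptate anti-IP1 antibody in lysis buffer; read after 10 min at room temperature.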
# ALDH1A1 inh = qHTS Assay for Inhibitors of Aldehyde Dehydrogenase 1 (ALDH1A1) | Aldehyde dehydrogenase 1A1 (Homo sapiens), P00352 | Purified ALDH1A1, NADH fluorescence, propionaldehyde substrate | Potency, µM (doses to about 75.3 µM), without a hit: at the top dose activity, negative = inhibition, most hits filed as inhibitors | 7.3% of 220,000 active; active = well fitted inhibition curve with a large enough effect, not every such curve was filed as active; inconclusive = small, poorly fitted or top-dose-only effect, or another doubt; inactive = no such curve, though single readings can be large or run the other way;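 note: potency is the fitted concentration of half-maximal effect; plate controls were no enzyme wells and a reference inhibitor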
# HPGD inh = qHTS Assay for Inhibitors of HPGD (15-Hydroxyprostaglandin Dehydrogenase) | 15-hydroxyprostaglandin dehydrogenase [NAD(+)] (Homo sapiens), P15428 | purified HPGD, NADH fluorescence kinetic, PGE2 substrate | Potency, µM, for the others: at the highest dose activity change, negative = inhibition, hits mostly inhibitors | 4.3% of 150,000 active | AID 894, 2007; active = well fitted inhibition curve with a large enough effect, not every such curve was filed as active; inconclusive = small, poorly fitted or top-dose-only effect, or another doubt; inactive = no such curve, though single readings can be large or run the other way; note: potency is the fitted concentration of half-maximal effect
# Target sequence (P15428 whole entry, looked up): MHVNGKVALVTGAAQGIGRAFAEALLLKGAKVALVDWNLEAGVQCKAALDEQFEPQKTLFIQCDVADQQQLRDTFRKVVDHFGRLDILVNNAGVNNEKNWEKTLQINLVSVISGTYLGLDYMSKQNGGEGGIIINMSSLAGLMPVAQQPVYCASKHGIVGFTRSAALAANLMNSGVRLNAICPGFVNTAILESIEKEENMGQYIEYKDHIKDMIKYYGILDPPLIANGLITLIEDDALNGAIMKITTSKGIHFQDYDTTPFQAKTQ
#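 NADH formation kinetics: reaction with 30 uM PGE2 and 1 mM NAD+ (final), 20 nM enzyme, Tris-HCl pH 8 with Tween 20, after 15 min compound preincubation at room temperature. Fluorescence change, last versus first of five reads.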
# PNC assembly inh = High Content Assay for Compounds that inhibit the Assembly of the Perinucleolar Compartment; PC3M PTB-GFP, PNC prevalence imaging, 16 h; stronger effect = lower value; activity change (PNC), negative = inhibition, % at 10 µM; 3.1% of 140,000 active; AID 2417, 2010;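 active = readout at or below -70, meaning at least 70% loss of cells showing the perinucleolar compartment, a nuclear body marking cancer cells; inconclusive = readout between -30 and a set limit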;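 note: plate controls were DMSO wells for no effect and camptothecin positive control wells for full effect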
#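 Read-out is percentage of cells bearing a perinucleolar compartment, from automated 20x imaging of fixed, Hoechst-stained PC3M PTB-GFP cells. Cells were seeded 4 h, then exposed 16 h to compound (23 nl of library stock) in duplicate plates.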
# Active calls of the source: *; u = inconclusive; x = no result shown; [ ] = dose if it differs, or a comment. Unless noted, calls come from the whole dose curve; as a rule, active = well fitted curve in the direction sought with a large enough effect; inconclusive = small, poorly fitted or top-dose-only effect, or another doubt; inactive = no such curve, though single readings can be large; an effect the other way counts as inactive or inconclusive. Unless noted, % is set by controls: 0 for no effect and ±100 for the full control effect.
SMILES,ALOX12 inhib,IMPase inh,IMPase Li cell,ALDH1A1 inh,HPGD inh,PNC assembly inh
COc1ccc(C(=O)N2CCC3(CCCN(Cc4ccc(C#N)cc4)C3)CC2)cc1,-13%,x,27%,-10%,-11%,x
COc1ccc(C(=O)NC(=S)NNC(=O)CNC(=O)C2CCCCC2)cc1,x,x,5%,22µM*,x,x
COc1ccc(NC(=O)c2c(NC(=O)CCC(=O)O)sc(-c3ccccc3)c2C)cc1,x,x,-5%,8.9µM*,x,x
COc1cc(/C=N/NC(=O)c2cccc([N+](=O)[O-])c2)ccc1OCc1ccccc1,-22%,4,15%[38.3 µM],u,u,-23
OCc1cc([C@@H](O)CNCCCCCCOCCCCc2ccccc2)ccc1O,-4%,-2,8%,-3%,-6%,x
CCN(CC)c1ccc(/C=N/NC(=O)c2ccc([N+](=O)[O-])cc2)cc1,x,x,-3%,28µM*,x,x
Cc1ccc(Nc2c(-c3cccs3)nc3nc(C)cc(C)n23)cc1,x,-14,x,x,x,x
COCCn1c(C)cc(/C=C2\NC(=S)N(C)C2=O)c1C,-22%,x,37%,16µM*,20µM*,u
Cc1ccc(-c2ccc(CCC(=O)O)n2-c2ccc(C(C)C)cc2)cc1,x,6,x,x,x,x
CC(C)Cn1c(N)c(C(=O)COC(=O)c2cc(F)cc(F)c2)c(=O)n(C)c1=O,x,x,11%,4%,x,x
O=C(CC(c1ccccc1)c1ccco1)N1CCCCC1 (stereo not drawn),x,x,19%,-5%,x,x
CCN1C(=O)C(CC(=O)Nc2ccc(OC)cc2)N(CCN2CCOCC2)C1=S (stereo not drawn),x,x,x,-14%,x,x
CC(C)(C)n1nnnc1CN(Cc1ccc(F)cc1)Cc1ccco1,-6%,9,12%,14µM*,-1%,7
COC(=O)N1CCC[C@@]2(CCN(C(=O)Nc3cccc(C#N)c3)C2)C1,5%,x,0%,-6%,-2%,x
COc1ccc(OC)c(N2C(N)=NC(N)=NC23CCCC3)c1,-8%,-2,x,22µM*,x,16
O=C(O)c1ccccc1C(=O)NNc1ccc(F)cc1,u,0,2%[38.3 µM],7.9µM*,u,60
CCOC(=O)c1cc(C)[nH]c(=S)c1C#N,-7%,0,0%[38.3 µM],20µM*,-14%,40
COc1ccc(N=C2SC(CC(=O)Nc3ccccc3OC)C(=O)N2Cc2ccco2)cc1 (stereo not drawn),-1%,x,2%,9%,u,-104*
COc1ccc(-c2nnn(CC(=O)NCc3cccs3)n2)cc1OC,-3%,-10,-3%,u,u,0
CSC1=C(C#N)C(c2ccc3c(c2)OCO3)C2=C(CCCC2=O)N1 (stereo not drawn),-4%,x,-1%,-6%,16µM*,-23
COc1ccc(OC)c(C(=O)CN2CCN(S(=O)(=O)c3ccc(Br)cc3)CC2)c1,-14%,0,30%[38.3 µM],1.6µM*,-29%,-1
O=c1c2cc(Cl)ccc2nc(-c2ccc([N+](=O)[O-])cc2)n1O,x,x,24%,11µM*,x,x
COC(=O)C1=C(C)NC(C)=C(C(=O)OC)C1c1ccc(-c2cccc(Cl)c2Cl)o1,-3%,-12,-4%,u,u,5
O=C(c1nn(Cc2ccccc2)c(=O)c2ccccc12)N1CCN(c2ccccn2)CC1,-6%,10,9%[38.3 µM],u,-7%,48
Cc1cccc(Nc2n[nH]c(C)c2[N+](=O)[O-])c1,-10%,x,-10%,0%,11µM*,0
